The supplement of paper PMC3484114
± gives the standard deviation.

Each compound was assayed on OVCAR-3-derived ovarian cancer stem-like cells (spheroids) (assay: cell growth relative to untreated control; higher = more growth (less inhibition)). Details: 2.29 µM; 96 h.
Outline: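 OVCAR-3 spheroid-derived stem-like cells were trypsin-dissociated, seeded at 50,000 cells/mL in stem cell medium in ultra-low attachment 96-well plates and preincubated 24 h. Compounds were then added at 2.29 uM for 96 h at 37°C, 5% CO2, in 4 replicate wells. Viability was read as TOX8 resazurin fluorescence (ex 560/em 590 nm) after 4 h. Percent growth was calculated relative to untreated wells after blank subtraction and Grubbs outlier removal.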

Structure (SMILES)	cell growth [%]
CC[C@]1(O)C[C@H]2CN(CCc3c([nH]c4ccccc34)[C@@](C(=O)OC)(c3cc4c(cc3OC)N(C=O)[C@H]3[C@@](O)(C(=O)OC)[C@H](OC(C)=O)[C@]5(CC)C=CCN6CC[C@]43[C@@H]65)C2)C1	27 ± 6
O=C1C=C(Nc2ccccc2C(=O)CC(=O)C(=O)Nc2ccc(Cl)cc2)c2ccccc2C1=O	49.4 ± 15
O=[N+]([O-])c1cc(C(F)(F)F)cc([N+](=O)[O-])c1CCl	38.4 ± 11
COc1cc(C(O)CCBr)c(OC)cc1C (centres undefined)	86.9 ± 26
O=c1[nH]c(=O)n(C2OC(CO)C(O)C2O)cc1F (centres undefined)	19.2 ± 4.6
CS(=O)(=O)c1nc(N)nc2nc[nH]c12	99.3 ± 19
CNC(=S)N/N=C/c1ccc([N+](=O)[O-])s1	87.9 ± 21
CC(=O)O[C@]1(C(C)=O)CC[C@H]2[C@@H]3C[C@H](C)C4=CC(=O)C=C[C@]4(C)[C@@]3(F)[C@@H](O)C[C@@]21C	130 ± 81
C(=N\NC1=NCCN1)/c1c2ccccc2c(/C=N/NC2=NCCN2)c2ccccc12	21.4 ± 5.8
CN(C)c1ccc(/C=C2/C=Cc3ccccc32)cc1	101 ± 8.1
COc1ccc(OC)c(-c2cc(=O)c3c(OC)c(OC)c(OC)c(OC)c3o2)c1	128 ± 50
CC1=CC(=C(c2ccc(N)cc2)c2ccc(N)cc2)C=CC1=N	50.4 ± 6.5
COc1c2c(c(OC)c3c1c(=O)c1ccccc1n3C)OCO2	97.8 ± 12
CCN(CC)CCNc1ccc(C)c2sc3ccccc3c(=O)c12	77.7 ± 26
Oc1cc2c3c(c1)c1cc4c(cc1c[n+]3CC2)OCO4	97.7 ± 13
CS(=O)(=O)OCCCCOS(C)(=O)=O	121 ± 16
Cc1c2ccnc(C(N)=O)c2c(C)c2c1[nH]c1ccccc12	113 ± 10
c1coc(CNc2ncnc3[nH]ncc23)c1	37.7 ± 8.4
O=c1cccccc1O	92.1 ± 38
CSC1SC[C@H]2C(=O)N(C)[C@@H](C(C)C)C(=O)OC[C@@H](NC(=O)c3cnc4ccccc4n3)C(=O)N[C@@H](C)C(=O)N(C)[C@@H]1C(=O)N(C)[C@@H](C(C)C)C(=O)OC[C@@H](NC(=O)c1cnc3ccccc3n1)C(=O)N[C@@H](C)C(=O)N2C (some centres undefined)	19.7 ± 3.8
Cc1c(N=Cc2ccc(N(CCC#N)CCC#N)cc2)c(=O)n(-c2ccccc2)n1C	133 ± 36
C=C(C)[C@@H]1CC[C@]2(C(=O)O)CC[C@]3(C)[C@H](CC[C@@H]4[C@@]5(C)CC[C@H](O)C(C)(C)[C@@H]5CC[C@]43C)[C@@H]12	76 ± 22
CC1=CC(=O)c2ccccc2C1=O	89.6 ± 9.4
COC1/C=C/OC2(C)Oc3c(C)c(O)c4c(c3C2=O)C(=O)C=C(NC(=O)/C(C)=C\C=C\C(C)C(OC=O)C(C)C(O)C(C)C(OC(C)=O)C1C)C4=O (centres undefined)	66.6 ± 67
